In PubChem BioAssay AID504447 (The Scripps Research Institute Molecular Screening Center, 2011):
Entries with a potency or affinity are not part of this list. The source made the active and inactive calls. How the calls were made is not given here.

What follows are molecules tested against Peroxisome proliferator-activated receptor gamma (Homo sapiens) (UniProt P37231) (assay: PPARg partial agonists, dose response, cell-based, luminescence, assay provider (AID 504447)). Details: cell-based PPARg reporter, luciferase luminescence, partial agonism; series mostly up to 5 µM.
Peroxisome proliferator-activated receptor gamma (Homo sapiens), sequence (P37231 whole entry, looked up): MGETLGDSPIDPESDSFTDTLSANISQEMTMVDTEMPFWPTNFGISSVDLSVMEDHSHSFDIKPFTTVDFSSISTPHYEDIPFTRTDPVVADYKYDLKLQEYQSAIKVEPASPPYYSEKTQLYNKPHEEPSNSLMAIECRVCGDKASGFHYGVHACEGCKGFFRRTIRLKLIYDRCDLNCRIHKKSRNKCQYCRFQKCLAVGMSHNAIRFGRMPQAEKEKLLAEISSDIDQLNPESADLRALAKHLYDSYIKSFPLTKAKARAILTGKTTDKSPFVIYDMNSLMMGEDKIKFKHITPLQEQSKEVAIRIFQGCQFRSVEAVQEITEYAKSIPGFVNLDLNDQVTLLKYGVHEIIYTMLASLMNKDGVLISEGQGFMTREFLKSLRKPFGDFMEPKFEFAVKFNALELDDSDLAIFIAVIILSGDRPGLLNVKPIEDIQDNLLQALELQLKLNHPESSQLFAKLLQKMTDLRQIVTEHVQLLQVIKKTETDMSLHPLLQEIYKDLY

outcome, inactive:
Cc1cc(C)c2nc(N3C(=O)C(O)=C(C(=O)c4ccco4)C3c3ccc(O)cc3)sc2c1 (stereo unspecified), Cc1ccc2cc(CN(Cc3ccccc3)Cc3nnnn3C3CCCC3)c(=O)[nH]c2c1, COc1ccccc1NC(=O)C(=O)c1cn(CC(=O)N2CCOCC2)c2ccccc12, O=C(O)CCN1C(=O)/C(=C/c2ccccc2Cl)SC1=S, CN(CCNC(=O)C1CCCN(c2ncnc3c2nc2n3CCCCC2)C1)Cc1ccccc1 (stereo unspecified), COc1ccc(CN(Cc2ccccn2)C(=O)CN2C(=O)C(C)Oc3ccccc32)cc1 (stereo unspecified), O=C(c1nc2ccccn2c1CN1CCCC(O)C1)N1CCN(C2CCCCC2)CC1 (stereo unspecified), Cc1ccccc1NC(=O)CC1C(=O)Nc2ccccc2N1CC(=O)N(C)C1CCS(=O)(=O)C1 (stereo unspecified), COc1ccc(C=NNS(=O)(=O)c2ccc(F)cc2)cc1COc1cc(F)ccc1[N+](=O)[O-], O=C(CSc1nc(=O)n(CCCN2CCOCC2)c2c1CCC2)Nc1cccc(F)c1, COCCn1cnc2c1c(=O)n(Cc1cc(C(C)=O)ccc1OC)c(=O)n2Cc1ccccc1, O=c1c2cn(Cc3ccc(F)cc3)c3ccccc3c-2nn1Cc1ccc(F)cc1, O=c1c2cn(Cc3ccc(F)cc3)c3ccc(F)cc3c-2nn1Cc1ccc(F)cc1, COc1ccc(-c2cc(C(=O)NC(C)c3ccccn3)c3ccccc3n2)cc1OC (stereo unspecified), CCOc1cc(C2C(C(=O)OC)=CN(Cc3ccc(Cl)cc3)C=C2C(=O)OC)ccc1O, CCC(=O)c1ccc(OCC(=O)OC(C)C(=O)Nc2c(C)n(C)n(-c3ccccc3)c2=O)cc1 (stereo unspecified)
